Screening results as filed in PubChem BioAssay.
PriA SSB inh – inhibitors of Klebsiella pneumoniae PriA binding to SSB C-terminal tail, primary screen, biochemical, AlphaScreen; PriA–SSB C-terminal tail interaction (Klebsiella pneumoniae); AlphaScreen SSBct-PriA binding, biotinylated peptide; inhibition, % at 33 µM; actives 0.6% (n = 430,000); AID 1272365, 2023; in the data active = inhibition mostly above about 37%, no sharp cut-off; inactive = mostly below about 20%;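 note: plate controls were negative control peptide for no effect and reference peptide for full effect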
PrPC surface inh – inhibitors of human cell surface prion protein PrPC, primary screen, cell-based, TR-FRET | Major prion protein (Homo sapiens), P04156 | actives 0.43% (n = 370,000) | TR-FRET read-out | inhibition, % at 13.8 µM; in the data active = inhibition above about 24%; note: 0% = median of the test wells and 100% = reference compound wells
PrP 5UTR inh – inhibition of PrP 5' UTR reporter expression; cell-based PrP 5' UTR mRNA reporter, plate reader; inhibition, % (no concentration beside the values); actives 0.35% (n = 340,000); AID 488862, 2010; in the data active = inhibition above about 52%; note: 0 = median of the neutral control wells
BH1578 lux ind – inducers of Vibrio cholerae quorum light production without autoinducers, primary screen, BH1578 luxS cqsA deficient, single point; actives 0.16% (n = 350,000); V. cholerae BH1578 lux reporter, luminescence, 6 h; activation, % at 18.7 µM; in the data active = activation mostly above about 9.7%, no sharp cut-off
PfHsp40 yeast – rescue of yeast from PfHsp40 toxicity, primary screen, S. cerevisiae, ATP luminescence. actives 0.68% (n = 340,000). AID 504582, 2011. growth rescue, % at 12.5 µM. S. cerevisiae expressing PfHsp40, growth rescue; in the data active = growth rescue above about 28%, passing the limit was not always enough;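 note: yeast W303a lacking pdr1 and pdr3 grown in galactose medium; growth measured after three days at 30 °C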
3CLpro inhibitor – SARS-CoV 3CLpro protease inhibitors, primary screen, biochemical, quenched FRET. actives 0.14% (n = 290,000). recombinant SARS-CoV 3CLpro, quenched FRET peptide cleavage. Replicase polyprotein 1ab (Severe acute respiratory syndrome coronavirus), P0C6X7. inhibition, % at 6 µM; in the data active = inhibition above about 12%
PrP UTR cherry – prion 5' UTR mRNA inhibition, cherry-pick retest | cell-based prion protein 5' UTR reporter, plate reader | AID 504592, 2011 | inhibition, % at 2.5 µM | shares compounds with PrP 5UTR inh | actives 48% (n = 1,100); in the data active = inhibition above about 54%
An asterisk follows results filed as active. Most compounds without a hit are left out; they make up all but 1.6% or so of the library.

For CCc1ccn2cc(-c3ccc4c(c3)OCO4)nc2c1 the results were PriA SSB inh -5.8, PrPC surface inh -1.3, PrP 5UTR inh 74.4*, BH1578 lux ind 0.8, PfHsp40 yeast -0.5, 3CLpro inhibitor -0.3 and PrP UTR cherry 83.9*.
COC(C)(CNC(=O)C(=O)NCc1cccs1)c1ccccc1F (stereo unspecified) was read as PriA SSB inh 12.0.
For O=C(CC(=O)c1ccccc1O)c1cccc(F)c1 the results were PriA SSB inh 6.7, PrP 5UTR inh -13.7, BH1578 lux ind -0.9, PfHsp40 yeast 1.0 and 3CLpro inhibitor -0.6.
COC(=O)c1scc(-c2ccccc2)c1S(=O)(=O)N1CCN(c2cc(Cl)ccc2C)CC1 was read as PriA SSB inh -26.0.
`COc1ccc(CCNC(=O)NCC2CCN(c3ccncc3)CC2)cc1` gave PriA SSB inh -11.0.
Screening COc1ccc(S(=O)(=O)Cc2ccc(C(=O)N3CCOCC3)o2)cc1 returned PriA SSB inh 4.3, PrPC surface inh -3.8, PrP 5UTR inh 70.9*, BH1578 lux ind -0.1, PfHsp40 yeast -1.5, 3CLpro inhibitor -1.6 and PrP UTR cherry -0.9.
`O=Cc1cn(Cc2cccc([N+](=O)[O-])c2)c2ccccc12` gave PriA SSB inh 1.7, PrPC surface inh -7.8, PrP 5UTR inh 71.2*, BH1578 lux ind -0.4, PfHsp40 yeast 4.3, 3CLpro inhibitor 0.3 and PrP UTR cherry 15.8.
`O=C(Cc1csc(NC(=O)c2ccc(=O)[nH]c2)n1)NCc1cccs1` gave PriA SSB inh -18.0.
Screening CC1=CC2OC3CC4OC(=O)C=CC=CC(=O)OCCC(C)C(O)C(=O)OCC2(CC1O)C4(C)C31CO1 (stereo unspecified) returned PrP 5UTR inh 93.6*, BH1578 lux ind inactive and PrP UTR cherry 97.0*.
For COC(=O)N1CCc2c(sc(NC(=O)c3cccc([N+](=O)[O-])c3)c2C(N)=O)C1 the results were PriA SSB inh 12.0.
O=C(O)C1(Br)CC12c1ccccc1-c1ccccc12 (stereo unspecified) was read as PriA SSB inh -5.0, PrPC surface inh 0.9, PrP 5UTR inh 53.8*, BH1578 lux ind -2.9, PfHsp40 yeast 1.3 and PrP UTR cherry -6.5.
COC(=O)c1nc(-c2ccc3c(n2)C(=O)C(N)=C(OC)C3=O)c(N)c(-c2ccc(OC)c(OC)c2O)c1C was read as PriA SSB inh 27.6, PrPC surface inh -1.3, PrP 5UTR inh 47.7, BH1578 lux ind 11.5, PfHsp40 yeast -0.2 and 3CLpro inhibitor -2.3.
Cn1c(=O)oc2cc(S(=O)(=O)N3CCC(C(=O)N4CCN(c5ccccc5)CC4)CC3)ccc21 was read as PriA SSB inh -5.5, PrPC surface inh 4.8, PrP 5UTR inh -26.2, BH1578 lux ind -0.2, PfHsp40 yeast 0.6 and 3CLpro inhibitor -5.5.
`Cc1[nH]nc2ccc(-c3cncc(OC[C@@H](N)Cc4c[nH]c5ccccc45)c3)cc12` gave PriA SSB inh 0.9, PrP 5UTR inh 95.1*, BH1578 lux ind inactive, PfHsp40 yeast -1.0 and PrP UTR cherry 91.1*.
`COCC(C)n1c(C)cc(C(=O)COC(=O)c2cccn2C)c1C` (stereo unspecified) gave PriA SSB inh 3.4, PrPC surface inh -6.4, PrP 5UTR inh 66.9*, BH1578 lux ind -0.6, PfHsp40 yeast -1.7 and PrP UTR cherry inconclusive.
For COC(=O)C1CCC(=O)N1C(c1ccc(OC)cc1)c1cc(OC)c(OC)c(OC)c1 (stereo unspecified) the results were PriA SSB inh -25.0, PrPC surface inh 8.0, PrP 5UTR inh 56.1*, BH1578 lux ind inactive, PfHsp40 yeast -1.1 and PrP UTR cherry 88.6*.
`CC(C)(C)c1ccccc1NC(=O)Nc1nc(C(N)c2ccccc2)cs1` (stereo unspecified) gave PrPC surface inh 0.4 and BH1578 lux ind -0.6.
For O=C(NCCn1cnc2ccsc2c1=O)c1ccn[nH]1 the results were PriA SSB inh -11.0.
For CC(=O)Nc1ccc(S(=O)(=O)N2CCCC[C@H]2C(=O)O)cc1 the results were PriA SSB inh -28.0.
Screening CC(=O)OC(C)(C)/C=C/C(=O)C(C)(O)C1C(O)CC2(C)C3CC=C4C(CC(O)C(=O)C4(C)C)C3(C)C(=O)CC12C (stereo unspecified) returned PriA SSB inh -3.4, PrPC surface inh 33.6*, PrP 5UTR inh 80.5*, BH1578 lux ind inactive, PfHsp40 yeast -0.7 and PrP UTR cherry 90.4*.
`Cn1c(=O)oc2cc(S(=O)(=O)N3CCC(C(=O)N4CC=C(c5ccccc5)CC4)CC3)ccc21` gave PriA SSB inh 115.4*, PrPC surface inh -4.1, PrP 5UTR inh 61.2*, BH1578 lux ind -0.3, PfHsp40 yeast -0.1, 3CLpro inhibitor -4.2 and PrP UTR cherry -5.2.
CCOC(=O)C1(Cc2ccccc2)CCCCCC1=O (stereo unspecified) was read as PriA SSB inh -33.6, PrPC surface inh -1.0, PrP 5UTR inh 55.4*, BH1578 lux ind 0.8, PfHsp40 yeast -2.0 and PrP UTR cherry 0.6.
For O=C(N/N=C\c1ccccc1[N+](=O)[O-])c1cccc(Br)c1 the results were PriA SSB inh 1.0.
Screening COC(=O)CCC(=O)NC(=S)Nc1sc(C)c(C)c1C(N)=O returned PriA SSB inh -11.4, PrPC surface inh 8.7, PrP 5UTR inh 67.4*, BH1578 lux ind -0.3, PfHsp40 yeast -1.4, 3CLpro inhibitor -1.4 and PrP UTR cherry 85.5*.
Cn1cc(/C=N/n2cnc3scc(-c4ccc(Cl)cc4)c3c2=O)c2ccccc21 was read as PrPC surface inh 0.7, PrP 5UTR inh 57.1*, BH1578 lux ind inactive, PfHsp40 yeast 0.7, 3CLpro inhibitor 1.3 and PrP UTR cherry 91.3*.
COc1cc(/C=C2\CC/C(=C\c3cc(OC)c(OC)c(OC)c3)C2=O)cc(OC)c1OC was read as PriA SSB inh 0.8, PrPC surface inh -7.0, PrP 5UTR inh -12.4, BH1578 lux ind -0.5, PfHsp40 yeast 0.0 and 3CLpro inhibitor -0.2.
For O=S(=O)(c1ccc(Br)s1)N1CC(n2ccnn2)C1 the results were PriA SSB inh -20.0.
